# In PubChem BioAssay AID434927 (Sanford-Burnham Center for Chemical Genomics, 2010):
# Values without a mark were called inactive. Activity calls are given as the source filed them.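 How the source made its calls: active means inhibition above about 23% in any of six single-dose repeats (limit read from the data); inactive means the rest.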
# Target: Intestinal-type alkaline phosphatase (Homo sapiens) (UniProt P09923)
# Assay: suppression of intestinal alkaline phosphatase activity – biochemical, luminescence, single concentration, uHTS hits, confirmation (AID 434927);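 further: plate controls were DMSO wells with enzyme for no effect and wells lacking enzyme for full effect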
# Settings: purified human IAP, CDP-Star luminescence, 30 min; at 8.3 µM; stronger effect = higher value
# Sequence of Intestinal-type alkaline phosphatase (Homo sapiens) (P09923 whole entry, looked up): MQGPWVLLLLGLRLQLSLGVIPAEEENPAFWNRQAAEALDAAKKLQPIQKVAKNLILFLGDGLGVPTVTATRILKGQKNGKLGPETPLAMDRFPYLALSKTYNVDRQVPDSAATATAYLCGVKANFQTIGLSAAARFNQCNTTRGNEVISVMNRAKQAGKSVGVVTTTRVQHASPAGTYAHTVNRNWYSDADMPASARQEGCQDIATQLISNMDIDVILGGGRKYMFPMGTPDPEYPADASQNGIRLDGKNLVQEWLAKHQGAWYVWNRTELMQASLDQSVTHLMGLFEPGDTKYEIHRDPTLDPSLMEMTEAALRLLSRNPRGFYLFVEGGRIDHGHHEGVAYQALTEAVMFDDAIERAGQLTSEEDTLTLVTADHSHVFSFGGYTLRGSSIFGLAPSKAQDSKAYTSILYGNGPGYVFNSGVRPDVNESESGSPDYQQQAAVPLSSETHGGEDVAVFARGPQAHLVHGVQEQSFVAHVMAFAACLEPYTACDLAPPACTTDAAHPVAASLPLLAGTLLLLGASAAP
row,Compound,inhibition
1,CC(C)C(=O)NC(=S)Nc1ccccc1C(=O)Nc1ccccc1,-108%
2,Cc1ccc(-c2cc(C(=O)N/N=C/c3ccccc3O)n[nH]2)o1,39.3% (active)
3,O=c1c2ccccc2nc(N/N=C/c2c(O)ccc3ccccc23)n1O,-53.7%
4,O=C(CCCCC(=O)NNC(=O)COc1ccccc1)NNC(=O)COc1ccccc1,-88.4%
5,Oc1ccc(N=Nc2c(O)ccc3ccccc23)cc1,-91.9%
6,Cc1ccc(O)c(/C=N/NC(=O)c2[nH]ncc2Br)c1,23.2% (active)
7,CC(=O)c1ccc(NC(=O)C2CCCN2S(=O)(=O)c2cccs2)cc1 (stereo not drawn),-85.1%
8,CN(CC(=O)Nc1ccccc1F)CC(=O)Nc1ccc(F)c(F)c1F,51.6% (active)
9,Cc1cc(Br)ccc1SCC(=O)OC/C(O)=C(\C#N)c1nc2ccccc2[nH]1,-67.4%
10,Cc1cc(C)cc(CC(Cc2nc3ccccc3[nH]2)c2nc3ccccc3[nH]2)c1 (stereo not drawn),-323%
11,CC(=O)Nc1cccc(-c2csc(Nc3ccccn3)n2)c1,-94.1%
12,Cc1ccc(Cl)cc1NC(=O)C(=O)N/N=C/c1ccc2c(c1)OCO2,40.1% (active)
13,O=C(CSc1ncn[nH]1)NCCc1ccccc1,-113%
14,CCOc1ccccc1CN1CCC(n2nccc2NC(=O)CCc2ccccc2)CC1,26.6% (active)
15,COc1cccc(/C=N/Nc2nn3cnnc3c3ccccc23)c1O,40.4% (active)
16,O=C(CSc1nc(-c2cccs2)cc(C(F)(F)F)n1)NCc1ccccc1,36.7% (active)
17,CCOC(=O)c1cnc(-n2nc(C)cc2C)nc1NNc1nc(C)cc(C)n1,71.7% (active)

row,Compound,inhibition
1,c1ccc(-c2cccc(-c3ccccn3)n2)nc1,-113%
2,CCOC(=O)c1c(C)[nH]c(C(=O)N/N=C/c2cc([N+](=O)[O-])ccc2O)c1C,29.6% (active)
3,CC(C)(C)NC(=O)C(=O)NNC(=O)COc1ccccc1,39% (active)
4,COc1ccccc1C1=NN(C2=NN=C(N)Cc3ncnn32)C(O)(C(F)(F)F)C1 (stereo not drawn),45.2% (active)
5,CC(C)n1cc(CN2CCC(C(=O)Nc3cccc(-c4cccc(Cl)c4)c3)CC2)cn1,-96.7%
6,O=C(Cc1coc2ccc3ccccc3c12)NCc1ccccc1,59.4% (active)
7,Cc1nc2c3ccccc3nc(NNC(=O)CCC(=O)NCCC(C)C)n2n1,-64.4%
8,O=C(NNC(=S)NCc1ccco1)c1ccccc1Br,41.4% (active)
9,CN(Cc1ccccc1)C(=O)c1[nH]cnc1C(=O)Nc1nccs1,-141%
10,CC(C)(C)N/N=C/c1c(O)n(-c2ccc(Cl)cn2)c(=O)c2ccccc12,-93.3%
11,CCc1nnc(NC(=O)CSc2nnc(C)c(=O)n2N)s1,41.3% (active)
12,CCOc1cccc(-c2nc(C(N)=O)c3[nH]c(=O)n(-c4cccc(Cl)c4)c3n2)c1O,-74.5%
13,CCC(C)(C)C1CCc2[nH]nc(C(=O)N/N=C(\C)c3ccco3)c2C1 (stereo not drawn),62.7% (active)
14,CCCOCC(O)CC(CC)C(=O)NNC(=S)Nc1ccccc1 (stereo not drawn),-138%
15,CCn1cnc2sc(C(=O)O)c(C)c2c1=O,64% (active)
16,COc1ccc(C=C2C(=O)c3ccccc3C2=O)cc1O,56.2% (active)
